This is part of a sample that, as a whole, favours compounds with a hit. Of some 83,000 tested, about 20% had one in any assay.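 Activity criterion: percent growth below 10, measured after cells in 96-well plates were exposed to a single compound concentration for 48 hours.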 A number with no mark means an inactive call. Calls of active or inactive are those of the source.
System: OVCAR-4 ovarian
Experiment: NCI-60 one-dose screen, 48 h (100 = growth as untreated, 0 = no growth, -100 = all killed)
Conditions: 10 µM unless noted
Procedure: Growth inhibition of the OVCAR-4 human tumor cell line is measured as a screen for anti-cancer activity. Cells are grown in 96 well plates and exposed to the test compound for 48 hours. Compounds are tested at a single concentration, which is 10^-5 M for most compounds. The reported endpoint is percent growth (GI% or GIPRCNT), where numbers from 0 - 100% represent growth inhibition, and numbers from -100% - 0 represent cell death. For example, a value of 40 represents 60% growth inhibition. A value of 0 means no net growth occurred over the course of the experiment. A value of -40 indicates 40% of cells at the beginning of the experiment died by the end of the experiment. A value of -100 means all cells are dead at the end of the experiment.
NCI-60 Human Tumor Cell Lines Screen was performed using the standard one-dose NCI protocol, which is described in more detail at https://dtp.cancer.gov/discovery_development/nci-60/default.htm.
Compounds with GIPRCNT values below 10 were considered active. Activity score was based on GIPRCNT using the following formula: […]
Score is 0 for GIPRCNT values of 100 or above, 50 for GIPRCNT values of 0, and 100 for GIPRCNT values of -100.

| SMILES | growth |
| --- | --- |
| NC(=O)c1cccc(-n2ccc3cc(NC(=O)c4ccc(N5CCOCC5)c(C(F)(F)F)c4)ccc32)n1 | 47% |
| COc1cc2nc3cc([N+](=O)[O-])ccc3c(NCCNCC(C)O)c2cc1OC (stereo not given) | -32.4% (active) |
| CCCCCN1C(=O)/C(=c2\sc3n(c2=O)C2C(NN=3)N(CC)C(=O)N2CC)c2ccccc21 (stereo not given) | -56.7% (active) |
| COc1cc(-c2nccc3[nH]c(-c4ccc5cc[nH]c5c4)nc23)cc(OC)c1OC | 39.3% |
| CN(C)CC(C)(C)C(=O)/C=C/c1ccccc1 | -19.5% [25 µM] (active) |
| Cc1ccc(-c2nc([P+](c3ccccc3)(c3ccccc3)c3ccccc3)c(S(=O)(=O)c3ccc(C)cc3)o2)cc1 | 14.2% |
| Oc1c(I)cc(I)cc1CNCCN(Cc1ccccn1)Cc1ccccn1 | -48.5% (active) |
| Nc1n[nH]c2cccc(C#Cc3cccc(NC(=O)c4cc(F)cc(C(F)(F)F)c4)c3)c12 | 90.5% |
| N#Cc1nc(-c2ccc(F)cc2)oc1S(=O)(=O)N1CCOCC1 | 60.9% |
| Cc1ccc(C[P+](c2ccccc2)(c2ccccc2)c2ccccc2)cc1 | 1.45% (active) |
| C=CC[Se]C(=O)Cc1c(C)n(C(=O)c2ccc(Cl)cc2)c2ccc(OC)cc12 | -50.7% (active) |
| Cn1cc(-c2nonc2-c2cn(C)c3ccccc23)c2ccccc21 | 56.1% |
| CS(=O)(=O)c1ccc(-c2cnn3ccc(-c4cccc(S(=O)(=O)C5CC5)c4)nc23)cc1 | 67.9% |
| COc1ccc(\C=N/N=C(N)/C(N)=N\N=C/c2ccc(OC)cc2)cc1 | 117% |
| CCOC(=O)C(=O)C(C(=O)OCC)c1ccccc1 (stereo not given) | 106% |
| O=C1NC(=O)C(Cc2ccc(OCc3ccc(-c4ccc(Cl)cc4Cl)cc3)cc2)S1 (stereo not given) | 47.4% |
| COc1ccc(CNc2c3ccccc3nc3ccccc23)cc1 | 40.3% |
| COc1cc2c(c(OC)c1OC)CCC(c1cccc(NC(=O)c3ccc(Br)cc3)c1)O2 (stereo not given) | 67.4% |
| CCC(=C(c1ccc(OCCN2CCCCC2)cc1)c1ccc(OCCN2CCCCC2)cc1)c1ccc(Cl)cc1 | -90.2% (active) |
| O=C(NNC(=O)c1ccc(NC(=O)c2ccccn2)cc1)Nc1ccc([N+](=O)[O-])cc1 | 108% |

| SMILES | growth |
| --- | --- |
| Cc1nc2sc(C(=O)Nc3cccc(Br)c3)c(N)c2cc1C(O)c1ccccc1 (stereo not given) | 70.5% |
| Cc1ccc(/C=C2\COc3ccc(O)cc3C2=O)cc1 | 93.3% |
| N#CSc1c[nH]c2cccc(/C=C/C(=O)/C=C(/C=C/c3cccc4[nH]cc(SC#N)c34)OB(F)F)c12 | 7.06% (active) |
| Cc1c(-c2ccc(O)cc2)n(Cc2ccc(OCCN3CCCCCC3)cc2)c2ccc(O)cc12 | 78.1% |
| CC1=C2[C@@H](CC1)[C@]1(C)O[C@@](C(C)C)(C[C@H]1OC(=O)[C@H](C)O)[C@H]2OC(=O)/C=C/c1ccccc1 | 81.7% |
| CS(=O)(=O)Nc1cncc(-c2ccc3ncnc(Nc4cncc(Cl)c4)c3c2)c1 | 108% |
| Cc1cc(S(=O)(=O)/N=C(\N)n2nc(C)c(C)c2C)c(SCc2ccccc2)cc1Cl | 63.3% |
| O=C(Nc1nc2ccccc2s1)c1ccc(F)cc1 | 85.4% |
| CCOC(=O)c1cc(C)n(-c2ccc(C(=O)O)cc2)c1C | 94.6% |
| O=C(Nc1ccc(Oc2cccc(Cl)c2)c(Cl)c1)c1cccnc1 | 47.8% |
| CC(C)(Sc1cc(C(C)(C)C)c(OC(=O)CCCC(=O)O)c(C(C)(C)C)c1)Sc1cc(C(C)(C)C)c(OC(=O)CCCC(=O)O)c(C(C)(C)C)c1 | 79.6% |
| CC/C=C\C[C@H](O)C/C=C1/C(=O)C=C[C@@H]1C/C=C\CCCC(=O)N(C)C | 43.9% |
| O=C(Nc1ccc(Oc2cccc(F)c2)c(Cl)c1)c1cccnc1 | 46.2% |
| Cc1cn(-c2cc(NC(=O)c3cccc(C#Cc4cccc5[nH]nc(N)c45)c3)cc(C(F)(F)F)c2)cn1 | 45.6% |
| CC1=NC2=Nn3c(c4cnn(-c5ccccc5)c4n/c3=N\N)NN2C(c2ccccc2)=C1 | 94.7% |
| CCCc1c(OC(=O)c2ccccc2)nc2[nH]c(=O)sc2c1C | 114% |
| CC(C)c1ccc(Cc2cnc(NC(=O)c3cc(Br)cs3)s2)cc1 | 54.3% |
| C=CCn1c(SCC(=O)Nc2ccc(C(=O)/C=C/c3ccc(Cl)cc3)cc2)nnc1-c1ccc(Br)cc1 | 57.6% |
| NC(=O)CSc1oc(-c2ccccc2)nc1S(=O)(=O)c1ccc(Br)cc1 | 45.4% |
| COC(CC(F)F)c1cn(S(=O)(=O)c2ccc(C)cc2)c2ccccc12 (stereo not given) | 65.5% |

Reference: PubChem BioAssay (NCI)
